Source: PubChem BioAssay
HCV inhibitor – HCV inhibition. AID 651820. Huh7.5.1 HCVcc-Cre infection, luciferase reporter, 44 h. Potency, µM (top dose mostly 41.8 µM), without a hit: top-dose activity change, negative = inhibition, actives largely listed as inhibitors. 340,000 tested, 3.4% active; further: potency means the concentration at half of the fitted maximal effect; on the % scale 0 is the no-effect control and ±100 the full control effect
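Antiviral activity was scored by luciferase reporter output from cells infected with HCVcc-Cre (~0.5 moi) in presence of compound, 44 h infection period, cells seeded 1,000/well 4 h prior.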
Pf growth 96h – inhibits malaria parasite growth, 96 h | Potency, µM (doses to about 28.7 µM), for inactives: at the top dose activity change, negative = inhibition, hits mostly inhibitors | P. falciparum luciferase reporter growth, 96 h | 320,000 tested, 6.9% active; further: potency means the concentration at half of the fitted maximal effect; on the % scale 0 is the no-effect control and ±100 the full control effect
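Cell-based qHTS: luciferase-tagged P. falciparum in erythrocytes (2% hematocrit, 0.05% parasitemia final) incubated with compounds for 96 hours, 37 C, 5% CO2; luciferase detection reagent then added and luminescence measured.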
HCMV inh – inhibitors of human cytomegalovirus; HFF cells, HCMV-luciferase reporter, 72 h; stronger effect = lower value; activity change, negative = inhibition, % at 57.5 µM; 410,000 tested, 4.5% active; AID 1259415; in the data active means activity change below about -60%; inconclusive means no clear call, values can overlap the other calls; inactive means above about -39%; further: on the % scale 0 is the no-effect control and ±100 the full control effect
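Cell-based, HFFs, 1000 cells/well, 16 h 37C; cpds in DMSO + HCMV-luc, MOI 1 PFU/cell; 72 h 37C; OneGlo luminescence after 5 min RT; norm. to buffer vs Salinomycin 10uM.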
Sm TGR inh – S. mansoni TGR enzyme inhibition | Q962Y6 | purified TGR, DTNB reduction, TNB absorbance 405 nm | Potency, µM (doses to about 114 µM), for inactives: at the top dose activity change, negative = inhibition, actives largely listed as inhibitors | 360,000 tested, 3% active; further: potency means the concentration at half of the fitted maximal effect; on the % scale 0 is the no-effect control and ±100 the full control effect; nearly all actives have a fitted effect of over 60% in size
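Kinetic colorimetric format: TGR-catalysed, NADPH-driven DTNB reduction monitored via TNB absorbance. Enzyme dispensed at 20 nM; compound exposure 15 min at room temperature before reaction start.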
Pf growth 48h – P. falciparum growth inhibition at 48 hours (one generation); AID 504832; P. falciparum luciferase growth in erythrocytes, 48 h; 310,000 tested, 5.9% active; Potency, µM (titrated, usually from 28.7 µM), without a hit: at the top dose activity change, negative = inhibition, usual class: inhibitors; further: potency means the concentration at half of the fitted maximal effect; on the % scale 0 is the no-effect control and ±100 the full control effect
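Growth was read as firefly luciferase luminescence after a 48 h, 37 C, 5% CO2 exposure of compounds to reporter-bearing P. falciparum cultures (0.1% parasitemia, 2% hematocrit final) in Albumax-supplemented RPMI 1640.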
SARS PLpro yeast – blocks SARS-CoV papain-like protease in a yeast assay; S. cerevisiae expressing SARS-CoV PLpro, growth rescue; Potency, µM (top dose mostly 32.9 µM), inactives show top-dose activity, positive = growth rescue, actives largely listed as activators; AID 485353; 330,000 tested, 0.19% active; calls by dose curve; further: potency means the concentration at half of the fitted maximal effect; 0% is about no effect; nearly all actives have a fitted effect of over 55% in size
The depositor's hits bear a star; u = inconclusive; x = not tested or not shown; [ ] = remark or other dose. Compounds with a hit are over-represented: about 15% of the library has one in this group of screens. Unless noted, the call rests on the fitted dose curve; in most records, active means well fitted curve in the direction sought with a large enough effect; inconclusive means small, poorly fitted or top-dose-only effect, or another doubt; inactive means no such curve, though single readings can be large; an effect the other way counts as inactive or inconclusive.

SMILES	HCV inhibitor	Pf growth 96h	HCMV inh	Sm TGR inh	Pf growth 48h	SARS PLpro yeast
Cc1cccc(CN2CCN(C3CCCC3)C(CCO)C2)n1 (centres undefined)	0.0%	9.9%	17.0	10.4%	0.0%	0.1%
COc1c2ccccc2nn1-c1ccc(I)cc1	x	x	66.5	x	x	x
O=C(Nc1nc(-c2ccccc2)cs1)c1ccc(N2CCOCC2)c([N+](=O)[O-])c1	3.55µM*	16.6%	x	-2.3%	u	-1.1%
Cc1ccc(NC(=S)N(CCN(C)C)Cc2cc3cc(C)cc(C)c3[nH]c2=O)cc1	u	21.7%	-18.4	-11.6%	u	-6.5%
O=C(Cc1ccccn1)c1ccccc1	-15.6%	u	-9.1	u	u	-1.3%
c1ccc(CNc2ncnc3sccc23)cc1	6.5%	22.1%	-93.7*	-19.3%	20.8%	1.2%
CCOc1ccc(/C=N/Nc2ccc(Cl)nn2)c(O)c1	-19.0%	u	-81.8*	-0.8%	1.31µM*	-2.8%
COc1ccc(C)cc1Nc1n[n+](-c2ccccc2)c(-c2c(Cl)cccc2Cl)s1	-24.3%[8.37 µM]	7.38µM*	-99.6*	1.8%	10.4µM*	-6.1%
CC(=O)c1c2c(cc3c(N(C)C)cccc13)CC(CO)(CO)C2	x	x	-16.7	x	x	x
Cc1cc(C(=O)NCCCN2CC(C)CC(C)C2)n(-c2ccccc2)n1 (centres undefined)	5.6%	u	27.6	4.4%	x	1.7%
Cn1cnc(S(=O)(=O)N2CCN(c3cccc(Cl)c3)CC2)c1	19.3%	-26.1%	u	-4.7%	25.8%	x
CCCN(CCC)CCCNC(=O)Cn1cnc2onc(-c3ccc(F)cc3)c2c1=O	x	x	-25.5	1.4%	x	x
CC(=O)N/C(=N/c1nc(C)cc(C)n1)Nc1ccc(NC(C)=O)cc1	-1.2%	9.28µM*	-10.7	1.5%	u	6.6%
CC(=O)c1c(C)[nH]c(C(=O)OCC(=O)c2ccc(C)s2)c1C	u	97.2%	50.4	2.8%	103.4%	-0.1%
O=C(NCCCc1ccccc1)c1nn(-c2ccccc2F)nc1CO	x	x	-60.9*	2.1%	x	x
CC(=O)c1ccc(OCCCC(=O)Nc2cc(Cl)ccc2-n2cncn2)cc1	-23.7%	u	51.2	-28.0%	41.7%	-5.4%
Cc1cccc(NC(=O)c2snc3c(=O)[nH]cnc23)c1	x	6.57µM*	x	2.1%	10.9%	-11.9%
O=C(Nc1ccc(S(=O)(=O)N2CCCCC2c2cccnc2)cc1)c1ccccc1F (centres undefined)	-8.6%	u	-16.3	1.7%	u	-2.3%
Cc1ccc2cc(C(c3nnnn3Cc3ccccc3)N3CCc4ccccc43)c(=O)[nH]c2c1C (centres undefined)	6.7%	x	45.1	u	10.4µM*	-1.1%
COc1ccc(C(CC(=O)Nc2cc([N+](=O)[O-])ccc2OC)c2ccccc2)cc1 (centres undefined)	u	-0.3%	-26.4	8.3%	-10.1%	-8.0%
COc1ccc(NC(C)=O)cc1NC(=O)C1(c2cccs2)CCOCC1	x	x	29.8	-6.1%	x	x
CC(C)CN(C(=O)C1CSC2(C)CCC(=O)N12)c1c(N)n(Cc2ccccc2)c(=O)[nH]c1=O (centres undefined)	5.4%	17.1%	25.0	-24.4%	u	-2.3%
Cc1cc(Oc2ccccc2)nc(-c2ccccc2)n1	-17.7%	-1.1%	11.3	14.7%	44.5%	-4.8%
O=C(c1ccccc1)N1N=C(c2ccccc2)CC1c1ccccc1[N+](=O)[O-] (centres undefined)	9.9%	1.65µM*	35.3	4.2%	u	1.2%
c1ccc(Cn2c[n+](Cc3ccccc3)c3ccccc32)cc1	17.2%	6.57µM*	-26.9	-17.2%	u	5.1%
C=CCc1cccc(/C=N/NC(=O)C(C)Nc2cccc(C)c2)c1O (centres undefined)	u	86.7%	-80.1*	7.4%	13.1µM*	u
